Sfp inh: blocks B. subtilis Sfp PPTase activity; hit rate 3.5% among 310,000; Q9F4F7; Potency, µM, most hits filed as inhibitors; Biochemical Sfp PPTase activity, qHTS;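 further: the enzyme is Sfp with the accession as filed and its product quenches rhodamine fluorescence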
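Buffer: 50 mM Hepes-Na pH 7.6, 10 mM MgCl2, 0.01% Nonidet P-40, 0.01% BSA. Enzyme 15 nM, pre-exposed to compound 15 min; substrates then added and fluorescence change tracked over 30 min.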
PLK1 PBD block: PLK1 (human) polo-box domain binding inhibition; P53350; Plk1 PBD binding of FITC phosphopeptide, fluorescence polarization; Potency, µM, hits mostly inhibitors; hit rate 2.8% among 360,000; AID 720504; further: series mostly up to about 57 µM; nearly all actives have a fitted effect of over 65% in size
HP1b binding inh: blocks HP1-beta chromodomain binding to methylated histone tails; P83916; AlphaScreen HP1-beta / biotin-H3K9me3 peptide binding; Potency, µM (highest dose often 114 µM), actives largely listed as inhibitors; hit rate 0.56% among 390,000; AID 540317; further: nearly all actives have a fitted effect of over 70% in size
Target sequence (P83916 whole entry, looked up): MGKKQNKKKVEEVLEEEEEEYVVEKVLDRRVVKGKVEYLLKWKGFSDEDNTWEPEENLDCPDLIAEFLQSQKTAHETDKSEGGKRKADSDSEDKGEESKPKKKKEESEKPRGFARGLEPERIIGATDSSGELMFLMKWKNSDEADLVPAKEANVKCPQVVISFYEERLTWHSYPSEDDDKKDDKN
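Compound inhibition of the preformed complex between 50 nM HP1-beta and 50 nM biotinylated H3K9me3 peptide was read by AlphaScreen. Buffer was PBS pH 7.4 with 0.01% Tween-20. Incubations ran 30 min at room temperature, with 10 ug/mL donor/acceptor beads.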
G9a inh: G9a (human) methyltransferase inhibition. Q96KQ7. G9a H3K9 monomethylation, AlphaScreen, 2 h. Potency, µM (top dose mostly 102 µM), usual class: inhibitors. hit rate 8.8% among 350,000. AID 504332; further: nearly all actives have a fitted effect of over 75% in size
Target sequence (Q96KQ7 913-1193 limits assumed): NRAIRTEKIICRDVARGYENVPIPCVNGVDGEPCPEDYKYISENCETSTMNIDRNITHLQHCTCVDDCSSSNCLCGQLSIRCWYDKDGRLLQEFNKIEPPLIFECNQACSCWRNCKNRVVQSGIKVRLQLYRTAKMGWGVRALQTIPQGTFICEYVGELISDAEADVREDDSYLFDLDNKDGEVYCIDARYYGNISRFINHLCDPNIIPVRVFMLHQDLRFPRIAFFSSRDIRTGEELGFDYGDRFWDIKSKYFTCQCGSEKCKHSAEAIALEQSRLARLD
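Compounds were preincubated with 20 nM G9a for 15 min, after which biotinylated H3K9 peptide (500 nM) and SAM (20 uM) started a 2 h room-temperature reaction. Monomethylated product was quantified by antibody-based AlphaScreen chemiluminescence.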
BAZ2B inh: blocks human BAZ2B. Q9UIF8. AlphaScreen BAZ2B-H3K14Ac peptide displacement. Potency, µM (titrated, usually from 114 µM), most hits filed as inhibitors. hit rate 4.4% among 360,000; further: nearly all actives have a fitted effect of over 60% in size
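AlphaScreen displacement: compounds (up to 110uM) incubated 30 min at room temperature with a preformed 50 nM BAZ2B/50 nM biotinylated H3K14Ac peptide complex in PBS pH 7.4 with Tween-20. Donor and acceptor beads at 10 ug/mL final added, 20 min light-protected before reading.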
JMJD2A Tudor inh: JMJD2A Tudor domain (human) inhibition; O75164; AlphaScreen JMJD2A-Tudor / H3K4me3 peptide binding; Potency, µM (highest dose often 114 µM), usual class: inhibitors; hit rate 4.4% among 390,000; further: nearly all actives have a fitted effect of over 50% in size
Hits are given with their value; [ ] = another dose, or the depositor's remark. In the library only some 12% were active in any assay of this set; here they are far more common. The call rests on the fitted dose curve; in most records, active means well fitted curve in the direction sought with a large enough effect; inconclusive means small, poorly fitted or top-dose-only effect, or another doubt; inactive means no such curve, though single readings can be large; an effect the other way counts as inactive or inconclusive.

COCCNC(=O)CCC(=O)NNc1nc2ccccc2c2nc(C)nn12 was read as Sfp inh inactive, PLK1 PBD block inactive, HP1b binding inh inactive, G9a inh inactive, BAZ2B inh inactive and JMJD2A Tudor inh 79µM.
`NS(=O)(=O)c1ccc(CCNC(=O)c2ccccc2-c2ccccc2)cc1` gave Sfp inh inactive, PLK1 PBD block inactive, HP1b binding inh inactive, G9a inh inconclusive, BAZ2B inh inactive and JMJD2A Tudor inh inactive.
For O=C(CSc1nnc([C@@H]2CCCN2)o1)c1ccc(Cl)cc1 the results were Sfp inh inactive, PLK1 PBD block inactive, HP1b binding inh inactive, G9a inh 40µM, BAZ2B inh inactive and JMJD2A Tudor inh inconclusive.
Screening CCOc1cc(CNC)ccc1OCC(=O)NC(C)(C)C returned Sfp inh inactive, PLK1 PBD block inactive, HP1b binding inh inactive, BAZ2B inh inactive and JMJD2A Tudor inh inactive.
CC1CCN(CCCCOc2cccc(Br)c2)CC1 was read as Sfp inh inactive, PLK1 PBD block inactive, HP1b binding inh inconclusive, G9a inh 8.91µM, BAZ2B inh inconclusive and JMJD2A Tudor inh 1.78µM.
For CCN(CC)c1ccc(/C=N/Nc2cccc(C)c2)c(O)c1 the results were Sfp inh inconclusive, PLK1 PBD block inconclusive, HP1b binding inh 17.8µM, G9a inh 1.41µM, BAZ2B inh 50.1µM and JMJD2A Tudor inh 39.8µM.
For Cc1ccc(-c2noc(-c3ccc(N4CCCC4)c([N+](=O)[O-])c3)n2)cc1 the results were HP1b binding inh inactive, G9a inh inactive, BAZ2B inh inconclusive and JMJD2A Tudor inh inactive.
`CC1=NN(c2ccccc2)C(=O)C1(C)C` gave Sfp inh inactive, PLK1 PBD block inactive, HP1b binding inh inactive, G9a inh inactive, BAZ2B inh inactive and JMJD2A Tudor inh inactive.
COc1ccc(C2C(=O)N(C3CCCCC3)CC(=O)N2Cc2ccco2)cc1 (stereo not given) was read as Sfp inh 22.4µM, PLK1 PBD block inactive, HP1b binding inh inactive, G9a inh 25.1µM, BAZ2B inh inactive and JMJD2A Tudor inh inactive.
For Cc1cc(Br)ccc1OCCCCNC(C)(C)C the results were Sfp inh inactive, PLK1 PBD block 27µM, HP1b binding inh inactive, BAZ2B inh 50µM and JMJD2A Tudor inh 28µM.
`CCCCN(CC)C(=O)c1cc2c(=O)n3cccc(C)c3nc2s1` gave Sfp inh inactive, PLK1 PBD block 17µM, HP1b binding inh inactive, G9a inh inactive, BAZ2B inh inactive and JMJD2A Tudor inh inactive.
`CN1CCN(C(CNC(=O)C(=O)Nc2ccc(Cl)cc2)c2cccnc2)CC1` (stereo not given) gave HP1b binding inh inactive, G9a inh inactive, BAZ2B inh inactive and JMJD2A Tudor inh inactive.
`CSCC[C@H](NC(=O)c1ccc2c(c1)OCO2)c1nnc2ccccn12` gave Sfp inh inactive, PLK1 PBD block inactive, HP1b binding inh inactive, BAZ2B inh inactive and JMJD2A Tudor inh inactive.
`Cc1cc(/C=C2\NC(=O)NC2=O)c(C)n1-c1ccc(N2CCOCC2)cc1` gave Sfp inh inactive, PLK1 PBD block inactive, HP1b binding inh inactive, BAZ2B inh inactive and JMJD2A Tudor inh inconclusive.
`N#Cc1c(-n2ncnc2-c2ccc(F)cc2)sc2c1CCCCC2` gave HP1b binding inh inconclusive, G9a inh inconclusive, BAZ2B inh 7.1µM and JMJD2A Tudor inh inconclusive.
`COc1ccc(O)c(C(=O)c2cnn(-c3ccccn3)c2)c1` gave Sfp inh inactive, PLK1 PBD block inactive, HP1b binding inh inactive, G9a inh inactive, BAZ2B inh inactive and JMJD2A Tudor inh inactive.
For Oc1cc(O)c2c(c1)O[C@H](c1ccc(O)c(O)c1)[C@H](O)C2 the results were Sfp inh inactive, PLK1 PBD block inactive, HP1b binding inh inactive, G9a inh 10µM, BAZ2B inh inconclusive and JMJD2A Tudor inh inactive.
CC(=O)Nc1ccc(NC(=O)Cc2ccc(S(=O)(=O)N3CCCCC3)cc2)cc1 was read as PLK1 PBD block inactive, HP1b binding inh inactive, G9a inh 40µM, BAZ2B inh inactive and JMJD2A Tudor inh inactive.
CCOc1ccc(-c2nnn(CC#N)n2)cc1OC was read as Sfp inh inactive, PLK1 PBD block inactive, HP1b binding inh inactive, G9a inh inactive, BAZ2B inh inactive and JMJD2A Tudor inh inactive[11.4 µM].
Screening COc1ccc(NC(=O)COC(=O)c2cc(SC)ccc2Cl)c(OC)c1 returned Sfp inh inactive, PLK1 PBD block inactive, HP1b binding inh inactive, G9a inh inactive, BAZ2B inh inactive and JMJD2A Tudor inh inactive.
COc1ccc(-n2c(=O)c3c4c(sc3n3c(=S)[nH]nc23)COC(C(C)C)C4)cc1 (stereo not given) was read as Sfp inh inactive, PLK1 PBD block inactive, HP1b binding inh inactive, G9a inh 8.9µM, BAZ2B inh inactive and JMJD2A Tudor inh inconclusive.
`CCN(CC)S(=O)(=O)c1ccc(-c2csc(=Nc3cccc(C(F)(F)F)c3)n2Cc2ccc3c(c2)OCO3)cc1` gave HP1b binding inh inactive, G9a inh inconclusive, BAZ2B inh inactive and JMJD2A Tudor inh inconclusive.
NS(=O)(=O)c1ccc(NC(=S)NCc2cccc(Cl)c2)cc1 was read as Sfp inh inactive, PLK1 PBD block inactive, HP1b binding inh inactive, G9a inh 44.7µM, BAZ2B inh inactive and JMJD2A Tudor inh inactive.
Screening CCOC(=O)Cc1cnc(NC(=O)Cn2nnc(-c3ccc(OCC)cc3)n2)s1 returned Sfp inh inactive, PLK1 PBD block 23.8µM, HP1b binding inh inactive, G9a inh inactive, BAZ2B inh inactive and JMJD2A Tudor inh inactive[11.4 µM].
For FC(F)(F)c1cccc(NC(=S)N(CCCN2CCCC2)Cc2cccn2Cc2ccc(Cl)cc2)c1 the results were Sfp inh 56µM, PLK1 PBD block inactive, HP1b binding inh inactive, G9a inh 45µM, BAZ2B inh inactive and JMJD2A Tudor inh inconclusive.
Screening O=[N+]([O-])c1ccc(S(=O)(=O)CC2CSc3nc4ccccc4n32)cc1 (stereo not given) returned Sfp inh inactive, PLK1 PBD block inactive, HP1b binding inh inactive, G9a inh inactive, BAZ2B inh inactive and JMJD2A Tudor inh inactive.
CC(NC(=O)Cn1cc([N+](=O)[O-])cn1)c1ccc(C(C)(C)C)cc1 (stereo not given) was read as PLK1 PBD block inactive, HP1b binding inh inactive and JMJD2A Tudor inh inactive.
Screening COc1ccc(N2CCN(Cc3cc(OC)c(O)c([N+](=O)[O-])c3)CC2)cc1 returned Sfp inh inconclusive, PLK1 PBD block inactive, HP1b binding inh 15.8µM, G9a inh 7.08µM, BAZ2B inh 50.1µM and JMJD2A Tudor inh 1µM.

Compound activity: PubChem BioAssay, National Center for Advancing Translational Sciences (NCATS)
